According to PubChem BioAssay (NCI):
The panel holds about 83,000 compounds, 20% with a hit somewhere; the sample as a whole holds those more often.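 Step 1: grow cells in 96-well plates. Step 2: add test compound at a single concentration. Step 3: incubate 48 h. Step 4: record percent growth.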 Values without a mark were called inactive. Calls of active or inactive are those of the source. Rule for the calls: active = growth percent below 10; inactive = the rest.

Key:
Assay in all cases: NCI-60 one-dose screen, 48 h (100 = growth as untreated, 0 = no growth, -100 = all killed)
Conditions in all cases: 10 µM unless noted
[1] = test system: SR leukemia
[2] = test system: RPMI-8226 leukemia
[3] = test system: OVCAR-8 ovarian
[4] = test system: OVCAR-5 ovarian
[5] = test system: OVCAR-4 ovarian
[6] = test system: SK-OV-3 ovarian
[7] = test system: IGROV1 ovarian
[8] = test system: OVCAR-3 ovarian
[9] = test system: HS 578T breast
[10] = test system: NCI/ADR-RES ovarian
[11] = test system: T-47D breast
[12] = test system: BT-549 breast
[13] = test system: MDA-MB-435 melanoma
[14] = test system: SW-620 colon
[15] = test system: MCF7 breast
[16] = test system: HCT-116 colon
[17] = test system: HCC-2998 colon
[18] = test system: KM12 colon

Row | SMILES | growth [1] | growth [2] | growth [3] | growth [4] | growth [5] | growth [6] | growth [7] | growth [8] | growth [9] | growth [10] | growth [11] | growth [12] | growth [13] | growth [14] | growth [15] | growth [16] | growth [17] | growth [18]
1 | C=C1C(=O)O[C@@H]2C3C(=C(C)CC[C@@H]12)CC1O[C@]13C (stereo not given in full) | 38.4% [6.75 µM] | 43.8% [6.75 µM] | 83.5% [6.75 µM] | 108% [6.75 µM] | 93.4% [6.75 µM] | 118% [6.75 µM] | 99.4% [6.75 µM] | 75.8% [6.75 µM] | 90.4% [6.75 µM] | 98.1% [6.75 µM] | 56.8% [6.75 µM] | 76.3% [6.75 µM] | 75.5% [6.75 µM] | 71.8% [6.75 µM] | 44.2% [6.75 µM] | 46.1% [6.75 µM] | 108% [6.75 µM] | 102% [6.75 µM]
2 | C[N+]1=C(/C=C/c2ccccc2Cl)C(C)(C)c2ccccc21 | 18.2% | 66.9% | 90.8% | 100% | 96.1% | 94.3% | 90.6% | 78.3% | 102% | 101% | 86.4% | 109% | 100% | 92.4% | 94.7% | 90.8% | 103% | 96.6%
3 | Nc1[nH]nc2nc(-c3ccccc3)n3c4ccccc4nc3c12 | 92.2% | 101% | 98.8% | 106% | 101% | 93% | 77.9% | 106% | 106% | 104% | 90.1% | 105% | 98.7% | 95.8% | 92.7% | 99.4% | 110% | 104%
4 | CSc1ccc2c3c(n(C[C@H](O)CO)c(=O)c2c1)-c1ccccc1C3=O | 1.4% (active) | -17.3% (active) | 33.3% | 62.2% | 85% | 81.6% | 52.5% | 76.5% | 83.3% | 56% | 27.3% | 46.9% | 72% | 27.6% | 11.5% | – | 88.8% | 25.3%
5 | COC1/C=C/OC2(C)Oc3c(C)c(O)c4c(O)c(c(/C=N/N(c5ccccc5)c5ccccc5)c(O)c4c3C2=O)NC(=O)C(C)=C/C=C/C(C)C(O)C(C)C(O)C(C)C(OC(C)=O)C1C (stereo not given) | 30.9% | 22.6% | 63.3% | 124% | 69.5% | 84.8% | 100% | 59.1% | 62.2% | 91.9% | -3.9% (active) | 88.9% | 67.9% | 4.75% (active) | 32.8% | 38.7% | 71.1% | 55.6%
6 | Cc1[nH]c(C(=O)Nc2ccccc2OC2CCN(CCN3CCOCC3)CC2)c(Cl)c1Cl | 10.3% | 67.4% | 101% | 96.4% | 97.7% | 111% | 101% | 109% | 93.8% | 97.6% | 86.6% | 80.5% | 105% | 99.7% | 87.2% | 77.1% | – | 103%
7 | CNC(=O)c1cc(Oc2ccc3c(c2)sc2nc(-c4ccc(NC(=O)[C@@H](NC(=O)OC)C(C)C)cc4)cn23)ccn1 | 66.1% | 30.3% | 34.9% | 117% | 66.4% | 98% | 82.2% | 63.3% | 81.6% | 65.1% | 8.68% (active) | 14.2% | 38.5% | 84.3% | 51.6% | 55% | – | 32.8%
8 | Clc1ccc2nn3c4ccccc4c(OCCN4CCOCC4)nc3c2c1 | 88.1% | 91.8% | 85% | 93.2% | 90% | 94.1% | 71% | 97.5% | 97.5% | 80.4% | 87.7% | 97.8% | 103% | 88.1% | 83.4% | – | 107% | 100%
